Sampled rows, rich in hits. Any-hit rate of the full collection: about 3.3%.
AmpC inh detg: AmpC beta-lactamase inhibition with detergent present. Potency, µM (series often up to 114 µM), most hits filed as inhibitors. 370,000 tested, 0.041% active. P00811. AmpC hydrolysis of nitrocefin, absorbance 480 nm, 0.01% Triton; also: nearly all actives have a fitted effect of over 25% in size
Target sequence (P00811 whole entry, looked up): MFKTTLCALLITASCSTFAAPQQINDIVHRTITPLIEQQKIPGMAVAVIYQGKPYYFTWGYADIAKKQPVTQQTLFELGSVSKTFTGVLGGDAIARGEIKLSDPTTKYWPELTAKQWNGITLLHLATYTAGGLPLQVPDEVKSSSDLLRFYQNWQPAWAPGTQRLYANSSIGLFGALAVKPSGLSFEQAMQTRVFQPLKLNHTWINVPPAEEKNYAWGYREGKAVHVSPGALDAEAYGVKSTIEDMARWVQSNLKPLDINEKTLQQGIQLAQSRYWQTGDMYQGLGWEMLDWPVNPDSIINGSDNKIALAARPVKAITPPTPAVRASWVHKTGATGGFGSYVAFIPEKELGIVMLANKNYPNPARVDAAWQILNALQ
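20 mM phosphate pH 7.0 + 0.01% (detergent screen) or 0.0001% Triton X-100; 5.3 nM AmpC reagent; cpd preinc 15 min RT; nitrocefin (800 uM stock) to start; A480 q20 s × 4 min; Activity was normalised to no-enzyme and no-compound control wells.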
Sm TGR inh: blocks Schistosoma mansoni thioredoxin glutathione reductase | Q962Y6 | purified TGR, DTNB reduction, TNB absorbance 405 nm | Potency, µM (doses to about 114 µM), actives largely listed as inhibitors | 360,000 tested, 3% active | AID 485364; also: nearly all actives have a fitted effect of over 60% in size
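Kinetic colorimetric format: TGR-catalysed, NADPH-driven DTNB reduction monitored via TNB absorbance. Enzyme dispensed at 20 nM; compound exposure 15 min at room temperature before reaction start.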
AmpC inh no detg: AmpC beta-lactamase inhibition without detergent; P00811; AmpC nitrocefin hydrolysis, absorbance 480 nm, 0.0001% Triton; Potency, µM (series often up to 57.1 µM), most hits filed as inhibitors; 330,000 tested, 0.52% active; also: nearly all actives have a fitted effect of over 20% in size
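AmpC (5.3 nM in the dispensed reagent) in 20 mM phosphate pH 7.0 with 0.01% (detergent screen) or 0.0001% Triton X-100 was preincubated with compounds for 15 min at room temperature. Nitrocefin was then added from an 800 uM solution, and hydrolysis was followed at 480 nm.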
Hits are given with their value; . = inactive; ? = inconclusive; / = not tested or not shown; [ ] = dose if it differs, or a comment. Calls follow the shape of the dose curve; as a rule, active = well fitted curve in the direction sought with a large enough effect; inconclusive = small, poorly fitted or top-dose-only effect, or another doubt; inactive = no such curve, though single readings can be large; an effect the other way counts as inactive or inconclusive.

SMILES	AmpC inh detg	Sm TGR inh	AmpC inh no detg
COCc1n[nH]c(=S)n1-c1ccccc1	?	.	.
CN(Cc1ccco1)Cc1ccc(O)c2ncccc12	.	0.708µM	.
O/N=C\c1ccc2noc(-c3ccc(Cl)cc3)c2c1	.	.	.
COc1ccc(NC(=O)C2CCN(S(=O)(=O)c3cccc4cccnc34)CC2)cc1	.	.	56.2µM
O=c1ccc(-c2ccc(S(=O)(=O)N3CCN(c4cccc(Cl)c4)CC3)o2)n[nH]1	.	.	.
NC(=O)CSc1ncc2c(n1)-c1ccccc1N(Cc1ccc(Cl)cc1)S2(=O)=O	.	.	/
CC(=O)c1cccc(NS(=O)(=O)c2cccc(S(=O)(=O)c3ccc(Br)cc3)c2)c1	.	13µM	/
CCOc1ccc(NC(=O)c2cc3c(C)nc4ccccc4c3o2)cc1	?	.	5.01µM
Cc1c(/C=C(\C#N)C(=O)Nc2cccc(Cl)c2)c2ccccc2n1Cc1ccccc1Cl	.	.	/
Cn1c(O)c(/C=N/NC(=O)c2ccncc2)c(=O)n(C)c1=S	?	20µM	.
O=C(Nc1ccc2oc(-c3ccncc3)nc2c1)c1ccco1	.	35µM	.
COc1cc2c(cc1NC(=S)NC(=O)/C=C/c1ccco1)oc1ccccc12	?	.	.
O=C(CCc1nnc(C2CCCCC2)o1)N1CCN(c2ccccc2F)CC1	.	.	.
O=C(Nc1nc2n(n1)C(c1ccccc1)C=C(c1ccccc1)N2)c1ccco1 (stereo not given)	.	1.8µM	.
O=C(NCCc1ccc(Cl)cc1)c1cc(=O)[nH]c2ccccc12	.	.	.
O=C(C(O)c1ccccc1)N1N=C(c2ccccc2)CC1(O)C(F)(F)F (stereo not given)	.	.	.
COc1ccc(/C=C/C(=O)OCn2c(SC)nnc(C)c2=O)cc1OC	.	28µM	.
O=C(O)c1ccc(N2C(=O)CC(N3CCN(c4cccc(Cl)c4)CC3)C2=O)cc1 (stereo not given)	.	50µM	.
O=C1N/C(=C/c2ccc(N3CCCC3)cc2)C(=O)N1c1ccccc1	.	.	.
Cc1ccc2c(c1)c1ccc3c(c1n2C)C(=O)C=CC3=O	.	2.5µM	.
O=C(Nc1cccc(C(=O)N2CCOCC2)c1)c1ccc([N+](=O)[O-])cc1	.	.	.
O=C(Cn1c(=O)n(-c2ccccc2)c(=O)c2c3c(sc21)CCCC3)Nc1ccc(F)cc1F	.	.	/
C/C(=N\NC(=O)C1CCCN(S(=O)(=O)c2ccccc2)C1)c1ccncc1 (stereo not given)	.	.	.
O=c1[nH]c(SCc2ccc(F)cc2)nc2c1CCCC2	.	.	/
CNc1cc(Cl)c2nonc2c1[N+](=O)[O-]	.	0.447µM	.
SMILES	AmpC inh detg	Sm TGR inh	AmpC inh no detg
Cc1onc(-c2ccccc2)c1-c1nnc(CN2CCN(S(=O)(=O)c3ccccc3)CC2)o1	.	.	.
COc1cccc(CN2CC(C(=O)NCCc3ccc(C)s3)CCC2=O)c1 (stereo not given)	.	.	.
CCN(CC)S(=O)(=O)c1cc(NC(=O)Cn2ncc(Cl)c(Cl)c2=O)ccc1C	.	0.56µM	.
Cc1c(C(=O)NCc2ccccc2)sc2nc3n(c(=O)c12)CCC3	.	.	/
CC(c1ccccc1)C1CC(=O)N(Cc2ccco2)C1=O (stereo not given)	.	7.1µM	.
COc1ccccc1-c1cc(C(=O)NC2CCCC2)no1	.	.	.
Oc1cc(Nc2ccc(N3CCCCC3)cc2)cc2cccnc12	.	.	.
O=C(NCCc1ccc(Cl)cc1)C1CCN(C(=O)c2ccc(F)cc2)CC1	.	.	.
Cc1ccc(NC(=O)Cn2c(=O)n(CC3CCCO3)c(=O)c3ccccc32)cc1 (stereo not given)	.	.	/
CCN1/C(=C/C=C/C=C/c2sc3ccccc3[n+]2CC)Sc2ccccc21	?	50µM	.
O=C(C1CCN(S(=O)(=O)c2ccc(Br)s2)CC1)N1CCCCC1	.	.	.
CC1CCC2(CC1)NC(=O)N(CC(=O)NC1(C#N)CCCCC1)C2=O (stereo not given)	.	.	.
Cc1ccc(C)c(NC(=O)Cn2cc(S(=O)(=O)c3ccc(F)cc3)c(=O)c3cc(F)ccc32)c1	.	.	/
Cc1ccc2cc(CN(Cc3nnnn3Cc3ccco3)CC3CCCO3)c(=O)[nH]c2c1C (stereo not given)	.	18µM	.
O=C1CCC(=O)N1CN(Cc1ccco1)CN1C(=O)CCC1=O	.	.	.
Cc1ccc(C)c(NC(=O)CCN2C(=O)c3ccccc3Sc3ncccc32)c1	.	.	/
COc1ccccc1C1C=C(c2ccc(Cl)cc2)Nc2nc(NS(C)(=O)=O)nn21 (stereo not given)	.	40µM	.
O=C(O)CCCN1C(=O)c2ccc(C(=O)c3cccc([N+](=O)[O-])c3)cc2C1=O	.	.	.
Cc1ccc(C(=O)NCC(c2cccs2)S(=O)(=O)c2cccs2)cc1C (stereo not given)	.	?	/
COC(=O)COc1c(Cl)cc(C(c2c(C)[nH][nH]c2=O)c2c(C)[nH][nH]c2=O)cc1OC	.	.	.
CCC1=C(OC(=O)N(CC)CC)N2C(=O)OC(=NCC3CC3)[C@]2(Cc2ccccc2)[C@H]2C1=CC[C@H]1C(=O)N(c3ccccc3)C(=O)[C@H]12	.	.	.
CC(O)CNc1nc2ccccc2n1CC(=O)N1CCN(Cc2ccccc2)CC1 (stereo not given)	.	.	.
COc1ccc(C(=O)OCC(=O)c2ccc3c(c2)NC(=O)CO3)cc1OC	/	/	.
COc1cccc(C2NC(=O)NC(C)=C2C(=O)OCC2CCCCC2)c1 (stereo not given)	.	.	.
Cc1c(Cl)cccc1NC(=O)c1ncn(-c2ccccc2)n1	.	.	/
SMILES	AmpC inh detg	Sm TGR inh	AmpC inh no detg
O=C(NCCc1ccc(Cl)cc1)C(=O)NCC(c1ccco1)S(=O)(=O)c1ccccc1 (stereo not given)	.	?	/
CCOC(=O)CNC(=O)CSc1nnc(-c2ccco2)n1N	.	.	.
O=C(CN(Cc1ccco1)S(=O)(=O)c1cccs1)Nc1ccccc1C(F)(F)F	.	20µM	.
O=C(CNC(=O)C12CC3CC(CC(C3)C1)C2)N/N=C\c1ccco1	.	.	.
CCCCC(O)(CCN1CCOCC1)c1ccc(Cl)cc1 (stereo not given)	.	35µM	.
COc1ccc(NC(=O)c2nc3nc(C)cc(C(F)F)n3n2)c(C)c1	.	.	/
CC1=NN(c2ccc(C(=O)O)cc2)C(=O)/C1=C/c1ccc(-c2ccccc2F)o1	.	.	.
NC(=O)CN1CCN(C(=O)Nc2ccccc2)CC1	.	.	22µM
O=c1[nH]c(=O)n(Cc2ccco2)c(O)c1C=NCc1cccs1	.	?	/
Cc1cc2c(cc1S(=O)(=O)N1CCN(c3cccc(C)c3C)CC1)OCCN2C	.	.	.
